Measurements published in PubChem BioAssay AID1159580 (chemical genetic matrix, 2015).
The campaign covered roughly 5,500 compounds. About 2,000 (36%) were called active. Inconclusive results (about 18%) are left out. Rule as the data show it: active = normalized growth mostly below about 0.91 (no sharp cut-off); inconclusive = no clear call, values can overlap the other calls; inactive = mostly above about 0.92. This is one part of the list.

Assay: chemical genetic growth profiling, strain panel (AID 1159580);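 also: tested at 20 µM; growth read once vehicle control cultures reached saturation at 30 °C; 1 = growth at the plate median or of vehicle wells; lower values mean less growth of the strain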
Conditions: growth OD

Measured: normalized growth

C[C@]12CCC3c4ccc(OC(=O)CCC(=O)O)cc4CCC3C1CCC2=O (stereo partly specified)
inactive: S. cerevisiae deletion strains, locus YAL013W, strain DEP1, hits give low values 0.981 | S. cerevisiae deletion strains, locus YBR021W, strain FUR4, hits give low values 0.85 | S. cerevisiae deletion strains, locus YBR229C, strain ROT2, hits give low values 1.01 | S. cerevisiae deletion strains, locus YCL029C, strain bik1, hits give low values 0.97 | S. cerevisiae deletion strains, locus YDL035C, strain GPR1, hits give low values 0.871 | S. cerevisiae deletion strains, locus YDL074C, strain BRE1, hits give low values 0.872 | S. cerevisiae deletion strains, locus YDL101C, strain DUN1, hits give low values 0.999 | S. cerevisiae deletion strains, locus YDL134C, strain PPH21, hits give low values 1 | S. cerevisiae deletion strains, locus YDL185W, strain tfp1, hits give low values 0.951 | S. cerevisiae deletion strains, locus YDR101C, strain arx1, hits give low values 0.984 | S. cerevisiae deletion strains, locus YDR150W, strain NUM1, hits give low values 0.998 | S. cerevisiae deletion strains, locus YDR318W, strain mcm21, hits give low values 0.926 | S. cerevisiae deletion strains, locus YDR388W, hits give low values 0.98 | S. cerevisiae deletion strains, locus YDR502C, strain sam2, hits give low values 0.933 | S. cerevisiae deletion strains, locus YEL061C, strain CIN8, hits give low values 1 | S. cerevisiae deletion strains, locus YER110C, hits give low values 0.965 | S. cerevisiae deletion strains, locus YER155C, strain BEM2, hits give low values 1.01 | S. cerevisiae deletion strains, locus YER167W, strain BCK2, hits give low values 0.944 | S. cerevisiae deletion strains, locus YGL078C, strain dbp3, hits give low values 1 | S. cerevisiae deletion strains, locus YGL248W, strain PDE1, hits give low values 1.01 | S. cerevisiae deletion strains, locus YGR078C, strain PAC10, hits give low values 0.949 | S. cerevisiae deletion strains, locus YGR135W, strain pre9, hits give low values 0.936 | S. cerevisiae deletion strains, locus YGR229C, strain SMI1, hits give low values 1.03 | S. cerevisiae deletion strains, locus YGR252W, strain gcn5, hits give low values 0.783 | S. cerevisiae deletion strains, locus YHR030C, strain SLT2, hits give low values 1 | S. cerevisiae deletion strains, locus YHR079C, strain IRE1 (second series), hits give low values 0.99 | S. cerevisiae deletion strains, locus YHR094C, strain hxt1, hits give low values 0.993 | S. cerevisiae deletion strains, locus YHR129C, strain ARP1, hits give low values 0.996 | S. cerevisiae deletion strains, locus YHR200W, strain rpn10, hits give low values 0.955 | S. cerevisiae deletion strains, locus YIL066C, strain RNR3, hits give low values 0.879 | S. cerevisiae deletion strains, locus YIL073C, strain SPO22, hits give low values 0.806 | S. cerevisiae deletion strains, locus YIL125W, strain kgd1, hits give low values 0.992 | S. cerevisiae deletion strains, locus YIR030C, strain dcg1, hits give low values 0.996 | S. cerevisiae deletion strains, locus YJL095W, strain BCK1, hits give low values 0.946 | S. cerevisiae deletion strains, locus YJL134W, strain LCB3, hits give low values 1.01 | S. cerevisiae deletion strains, locus YJL168C, strain set2, hits give low values 1 | S. cerevisiae deletion strains, locus YJL187C, strain SWE1 (second series), hits give low values 0.974 | S. cerevisiae deletion strains, locus YJR043C, strain POL32, hits give low values 0.911 | S. cerevisiae deletion strains, locus YJR075W, strain HOC1, hits give low values 0.968 | S. cerevisiae deletion strains, locus YKL009W, strain mrt4, hits give low values 0.884 | S. cerevisiae deletion strains, locus YKL068W, hits give low values 1 | S. cerevisiae deletion strains, locus YKL085W, strain MDH1 (second series), hits give low values 1.01 | S. cerevisiae deletion strains, locus YKL085W, strain MDH1, hits give low values 1.01 | S. cerevisiae deletion strains, locus YKL190W, strain CNB1, hits give low values 0.991 | S. cerevisiae deletion strains, locus YLR058C, strain SHM2, hits give low values 0.985 | S. cerevisiae deletion strains, locus YLR102C, strain apc9, hits give low values 1.01 | S. cerevisiae deletion strains, locus YLR268W, strain sec22, hits give low values 0.976 | S. cerevisiae deletion strains, locus YLR330W, strain CHS5, hits give low values 0.986 | S. cerevisiae deletion strains, locus YLR342W, strain FKS1 (second series), hits give low values 0.81 | S. cerevisiae deletion strains, locus YLR371W, strain rom2, hits give low values 0.97 | S. cerevisiae deletion strains, locus YLR418C, strain cdc73, hits give low values 0.914 | S. cerevisiae deletion strains, locus YML016C, strain PPZ1, hits give low values 0.985 | S. cerevisiae deletion strains, locus YML124C, strain tub3, hits give low values 1 | S. cerevisiae deletion strains, locus YMR078C, strain ctf18, hits give low values 0.965 | S. cerevisiae deletion strains, locus YMR223W, strain ubp8, hits give low values 0.914 | S. cerevisiae deletion strains, locus YMR263W, strain SAP30, hits give low values 0.971 | S. cerevisiae deletion strains, locus YMR307W, strain GAS1, hits give low values 0.91 | S. cerevisiae deletion strains, locus YNL067W, strain RPL9B, hits give low values 0.944 | S. cerevisiae deletion strains, locus YNL128W, strain TEP1, hits give low values 0.995 | S. cerevisiae deletion strains, locus YNL153C, strain GIM3, hits give low values 1 | S. cerevisiae deletion strains, locus YNL233W, strain BNI4, hits give low values 0.989 | S. cerevisiae deletion strains, locus YNL250W, strain rad50, hits give low values 0.952 | S. cerevisiae deletion strains, locus YNL271C, strain bni1, hits give low values 0.964 | S. cerevisiae deletion strains, locus YNL322C, strain KRE1, hits give low values 0.992 | S. cerevisiae deletion strains, locus YOL006C, strain TOP1, hits give low values 0.787 | S. cerevisiae deletion strains, locus YOL012C, strain htz1 1.6 | S. cerevisiae deletion strains, locus YOL147C, strain pex11, hits give low values 0.978 | S. cerevisiae deletion strains, locus YOR061W, strain CKA2, hits give low values 0.993 | S. cerevisiae deletion strains, locus YOR069W, strain VPS5, hits give low values 1 | S. cerevisiae deletion strains, locus YOR136W, strain idh2, hits give low values 0.995 | S. cerevisiae deletion strains, locus YOR144C, strain elg1, hits give low values 0.986 | S. cerevisiae deletion strains, locus YOR316C, strain cot1, hits give low values 0.997 | S. cerevisiae deletion strains, locus YPL055C, strain LGE1, hits give low values 0.874 | S. cerevisiae deletion strains, locus YPL241C, strain CIN2, hits give low values 1 | S. cerevisiae deletion strains, locus YPR119W, strain clb2, hits give low values 1.01 | S. cerevisiae deletion strains, locus YPR141C, strain kar3, hits give low values 0.997 | S. cerevisiae deletion strains, locus YPR163C, strain tif3, hits give low values 0.961 | S. cerevisiae deletion strains, locus YPR167C, strain met16, hits give low values 0.998 | S. cerevisiae deletion strains, strain wtn01, hits give low values 0.929 | S. cerevisiae strains, strain wild type, hits give low values 0.95
active: S. cerevisiae deletion strains, locus YDL192W, strain arf1, hits give low values 0.916 | S. cerevisiae deletion strains, locus YDR162C, strain NBP2, hits give low values 0.785 | S. cerevisiae deletion strains, locus YGL086W, strain mad1, hits give low values 0.922 | S. cerevisiae deletion strains, locus YKR001C, strain vps1, hits give low values 0.836 | S. cerevisiae deletion strains, locus YLR039C, strain RIC1, hits give low values 0.578 | S. cerevisiae deletion strains, locus YLR262C, strain YPT6, hits give low values 0.559 | S. cerevisiae deletion strains, locus YML032C, strain rad52, hits give low values 0.903 | S. cerevisiae deletion strains, locus YNL298W, strain CLA4, hits give low values 0.886 | S. cerevisiae deletion strains, locus YNL307C, strain MCK1, hits give low values 0.765 | S. cerevisiae deletion strains, locus YNR052C, strain pop2, hits give low values 0.873 | S. cerevisiae deletion strains, locus YOR184W, strain ser1, hits give low values 0.675
